dFosB act – enhances mouse delta FosB homodimer DNA binding | P13346 | purified delta FosB, TAMRA-CDK5 oligo fluorescence polarization; percent of positive-control signal above neutral wells | activation, % at 25 µM | hit rate 0.99% among 340,000;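 active = mean activation above about 17%, with every replicate also reaching it, limit read from the data, passing the limit was not always enough; inconclusive = only one of the two conditions met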
Target sequence (P13346 whole entry, looked up): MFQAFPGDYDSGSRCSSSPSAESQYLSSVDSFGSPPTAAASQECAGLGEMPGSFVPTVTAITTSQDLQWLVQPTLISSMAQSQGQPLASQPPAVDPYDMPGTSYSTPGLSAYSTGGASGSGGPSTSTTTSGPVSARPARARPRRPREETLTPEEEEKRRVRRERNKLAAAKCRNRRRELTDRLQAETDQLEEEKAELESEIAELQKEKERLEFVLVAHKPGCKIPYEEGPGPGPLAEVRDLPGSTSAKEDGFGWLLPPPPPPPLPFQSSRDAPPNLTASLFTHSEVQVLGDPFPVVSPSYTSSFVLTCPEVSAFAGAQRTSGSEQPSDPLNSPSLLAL
Vif inh – blocks HIV Vif function; HEK293T cells, Vif self-association by quenched fluorescence, imaging, 24 h; inhibition, % at 7.49 µM; hit rate 0.35% among 340,000; AID 602346; in the data active = inhibition above about 50%, passing the limit was not always enough; inconclusive = no clear call, values can overlap the other calls; inactive = below about 31%
A1 inh – inhibitors of the anti-apoptotic protein A1, read as caspase activation; MEF A1-2A-BIM cells, Caspase-Glo 3/7 luminescence, 3 h; percent of clofoctol response, vehicle zero; caspase activation, % (no concentration beside the values); hit rate 0.066% among 330,000; AID 2462;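 active = over half of replicate activation scores above 10%, or exactly half above 10 with the replicate mean above 10; inconclusive = replicate mean below 10 yet half the replicates above 10; inactive = over half of replicates below 10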
Neddyl block – cullin neddylation inhibition. TR-FRET cullin neddylation, biochemical. AID 651699. inhibition, % at 25 µM. hit rate 0.58% among 360,000; in the data active = inhibition above about 36%
INS-1E GSIS act – GLuc luminescence reporter in INS-1E cells, primary screen for activators of glucose-dependent secretion of insulin. INS-1E GLuc reporter insulin secretion, 2-3 h. activation, % at 16.6 µM. hit rate 0.61% among 370,000. AID 743287;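 active = lowest replicate activation of at least 40%, so every replicate reaches that level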;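 also: 0% = median of neutral control wells and 100% = median of IBMX positive control wells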
* marks the source's active call; other numbers are inactive results; i = inactive; ? = inconclusive; . = not tested or not shown. Rows were chosen to be rich in hits. Some 1.9% of all compounds tested hit in one or more screens of this group.

SMILES | dFosB act | Vif inh | A1 inh | Neddyl block | INS-1E GSIS act
CCCOc1ccc(-c2c(C(=O)N/N=C/c3ccsc3)nnn2-c2nonc2N)cc1 | 20* | -2 | -1 | 9 | 8
CSc1nc(N2CCN(c3ccccc3Cl)CC2)c2ccccc2n1 | -3 | -2 | -1 | -56 | -6
CC(C)N1CCc2c(sc(NC(=O)c3ccc4ccccc4c3)c2C(N)=O)C1 | -33 | i | 1 | 54* | -5
CCCNC(=O)[C@H]1[C@H](CO)[C@H]2Cn3c(ccc(C4=CCCCC4)c3=O)[C@@H]1N2CC | . | . | . | . | 9
Cc1nc2c(=O)n(C)c(=O)n(C)c2nc1Cl | -2 | 5 | 1 | 4 | 96*
Cc1ccc(S(=O)(=O)ON=C2CCN(S(=O)(=O)c3ccccc3)CC2)cc1 | 5 | ? | 1 | -4 | .
O=C(CCc1ccccc1)Nc1ccccc1 | -2 | 55* | -3 | 1 | 5
Cc1cc(C)c(S(=O)(=O)N2CCN(c3ccc([N+](=O)[O-])c(NCC4CCCO4)c3)CC2)c(C)c1 (stereo unspecified) | -2 | -12 | 0 | -4 | .
CN(C)CC(=O)N[C@@H]1CC[C@@H](CC(=O)NCc2ccccc2F)O[C@@H]1CO | . | . | . | . | 1
O=C(NCc1ccc(Cl)c(Cl)c1)c1cc(C2CCCCN2C(=O)C2CCCCC2)on1 (stereo unspecified) | . | 1 | . | 9 | -13
CC(=O)N(Cc1ccco1)Cc1cc2cccc(C)c2n2nnnc12 | . | . | -1 | . | .
COC(=O)c1cccc(NC(=O)Nc2ccc(Cl)cc2)c1 | -12 | . | 2 | -66 | 3
O=c1ccn([C@@H]2O[C@H](CNCc3ccc(-n4cccn4)cc3)[C@@H](O)[C@H]2O)c(=O)[nH]1 | 0 | 96* | . | -5 | 10
CCCN(CCC)CCCNC(=O)c1cc2cc3ccc(OC)cc3nc2o1 | -31 | . | 2 | 36 | .
CCN(CC)CC(C)CNC(=O)CC(C(=O)N1CCc2ccccc21)n1ccnc1 (stereo unspecified) | 2 | 123* | 0 | 1 | 7
CCOc1ccc(CCNC(=O)COC(=O)c2cccnc2SC)cc1OCC | -7 | 11 | 1 | 4 | 55*
CCCN(CCC)CCNC(=O)c1cc2c(=O)n(C)c3ccccc3c2n1C | -24 | -7 | -1 | 44* | 22
CCCCn1c(O)c(N=Nc2ccccc2O)c2ccccc21 | -5 | 145* | ? | -5 | 5
COc1ccc(C(C(=O)NCC2CCCO2)N(Cc2cccs2)C(=O)c2snc(C(N)=O)c2N)cc1OC (stereo unspecified) | -11 | -6 | 0 | 26 | 18
COCCN1C=C(C(=O)OC)C(c2cc3c(cc2Br)OCO3)C(C(=O)OC)=C1 | . | . | -1 | . | .
NC(=O)NC(=O)COC(=O)c1ccccc1Oc1ccccc1 | -9 | -6 | 1 | 2 | .
Cc1noc(C)c1NC(=O)N(C)C[C@H]1Oc2c(NS(=O)(=O)c3ccc(F)cc3)cccc2C(=O)N([C@H](C)CO)C[C@@H]1C | . | . | . | . | 18
CO[C@H](CN(C)C(=O)c1ccc2c(c1)OCO2)[C@@H](C)CN([C@@H](C)CO)S(=O)(=O)c1ccc(C)cc1 | . | . | . | . | -4
C[n+]1c(-c2ccccc2)cc2c(=Cc3ccc([N+](=O)[O-])cc3)c3ccccc3n21 | -8 | -9 | . | 21 | 4
CC(C)(C)c1ccc(S(=O)(=O)N2CC(C(=O)O)Oc3ccc(Cl)cc32)cc1 (stereo unspecified) | -11 | 5 | 2 | 5 | 142*
SMILES | dFosB act | Vif inh | A1 inh | Neddyl block | INS-1E GSIS act
Cc1ccc(C(=O)N/C(=C\c2ccc(-c3ccc(Br)cc3)o2)C(=O)NCCCN(C)C)cc1 | ? | 5 | 0 | 50* | 27
CCOc1ccc(Nc2cc3n(c(=O)n2)CCc2cc(OC)c(OC)cc2-3)cc1 | -38 | -2 | -1 | 9 | 32
Cc1ccc(-n2c(SCC(=O)Nc3ccc4c(c3)OCO4)nnc2-c2cccs2)cc1 | 6 | 76* | -1 | -11 | .
C[C@H](CO)N1C[C@H](C)[C@@H](CN(C)C(=O)Cc2ccccn2)Oc2cc(C#C[C@@H](C)O)ccc2S1(=O)=O | . | . | . | . | 41*
CCOC(=O)c1c(-c2ccc(C)o2)csc1NC(=O)COC(=O)c1ccc(NC(N)=O)cc1 | 0 | 14 | 0 | -34 | 50*
CN1C(=O)c2cc(NC(=O)c3ccc(F)c(F)c3)ccc2OC[C@@H]2O[C@H](CC(=O)N3CCOCC3)CC[C@H]21 | . | . | . | . | -12
CC1(C(=O)NS(=O)(=O)c2ccc(C#N)cc2)CCN1C(=O)C1(c2ccccc2)CCCC1 (stereo unspecified) | . | -3 | . | 1 | 99*
CC(=O)NC(Cc1ccccc1F)C(=O)NC1CCN(C(=O)c2cnccn2)CC1 (stereo unspecified) | 1 | 55* | -1 | -3 | .
C[C@H]1CN([C@@H](C)CO)S(=O)(=O)c2ccc(-c3cccnc3)cc2O[C@H]1CN(C)C(=O)c1cccc(F)c1 | . | . | . | . | 5
COc1ccc2c3c(n(C)c2c1)[C@@H](CO)N(CC1CC1)CC31CCN(C(=O)CN(C)C)CC1 | . | . | . | . | 4
O=C(C[C@H]1C=C[C@H](NC(=O)Nc2ccc(C(F)(F)F)cc2)[C@H](CO)O1)NCc1cccc(F)c1 | . | . | . | . | 12
Cc1ccc(-c2nn(-c3ccccc3)cc2/C=N/NC(=O)c2ccncc2)o1 | 26* | 2 | 0 | 4 | -2
CC(C)C(=O)Nc1ccc2c(c1)C(=O)N(C)[C@H]1CC[C@@H](CC(=O)NCc3cccc(F)c3)O[C@@H]1CO2 | . | . | . | . | 5
CO[C@H]1CN(C)C(=O)c2cc(NS(=O)(=O)c3ccccc3)ccc2OC[C@@H](C)N(C(=O)NC(C)C)C[C@H]1C | . | . | . | . | -8
COc1ccccc1CN(C)C[C@@H]1OCc2ccccc2-c2c(n(C)c3ccccc23)C(=O)N([C@@H](C)CO)C[C@@H]1C | . | . | . | . | 2
CC(C)(C)C(=O)Nc1cc(S(=O)(=O)Nc2ccc(Cl)cc2)ccc1Cl | -11 | -14 | -1 | -14 | -25
CCOc1ccc(CN2C(=O)c3ccccc3C2=O)cc1C(=O)Nc1nnc(SCC)s1 | 4 | 0 | 2 | -18 | 44*
COc1ccc(C(=O)N2CCOC2CNC(=O)C(=O)NCc2ccc3c(c2)OCO3)cc1 (stereo unspecified) | 0 | -1 | -1 | 2 | 4
CCCNC(=O)Nc1ccc2c(c1)C(=O)N(C)[C@H]1CC[C@H](CC(=O)NCc3ccccc3)O[C@H]1CO2 | . | . | . | . | 4
CCCOc1ccc(/C=N/NC(=O)C(=O)Nc2ccccn2)cc1 | 5 | -1 | 0 | 4 | 52*
O=C(Nc1ccc(N2CCCC2)cc1)c1ccc(Br)o1 | 40* | 12 | -2 | -1 | .
O=C(Cn1c(=O)oc2cc(S(=O)(=O)N3CCCCC3)ccc21)N1CCc2ccccc21 | 6 | 53* | 0 | -4 | .
O=C(C=Cc1ccccn1)c1ccccc1 | -7 | 70* | . | -5 | 12
CCc1cccc(C)c1NC(=O)COC(=O)CNS(=O)(=O)/C=C/c1ccccc1 | -6 | -3 | 0 | -12 | -2
O=C(OCCc1ccccc1)c1cc(O)c(O)c(O)c1 | -8 | 51* | -2 | -10 | -39
CCC(=O)c1ccc(OCC(O)CNC2CCCC2)cc1 (stereo unspecified) | 16* | -2 | 1 | -2 | 1

Screening data from PubChem BioAssay.
